Source: PubChem BioAssay
Cruzain inh noDet: inhibitors of Trypanosoma cruzi cruzain without detergent. P25779. purified cruzain, Z-FR-AMC fluorescence, no detergent. Potency, µM, for the others: max response, negative = inhibition, most hits filed as inhibitors. 2.3% of 200,000 active. AID 1476;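 note: plate controls were enzyme without inhibitor for no effect and buffer without enzyme for full effect; nearly all actives have a fitted effect of over 40% in size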
Target sequence (P25779 123-467 limits assumed): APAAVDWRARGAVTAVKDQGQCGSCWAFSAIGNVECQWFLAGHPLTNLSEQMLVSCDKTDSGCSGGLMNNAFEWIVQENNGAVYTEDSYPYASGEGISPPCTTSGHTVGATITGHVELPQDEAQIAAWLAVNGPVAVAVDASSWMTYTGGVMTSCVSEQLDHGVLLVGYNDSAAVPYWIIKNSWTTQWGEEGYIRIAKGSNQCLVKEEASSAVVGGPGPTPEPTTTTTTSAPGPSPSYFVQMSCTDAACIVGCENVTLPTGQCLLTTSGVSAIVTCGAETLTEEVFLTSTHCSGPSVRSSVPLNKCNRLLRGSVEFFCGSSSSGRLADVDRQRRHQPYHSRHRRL
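Purified cruzain at 1.5 nM, pre-incubated 15 min with compound at room temperature in 100 mM sodium acetate pH 5.5, 5 mM DTT, 0.00005% Triton X-100. Reaction started with 2 uM Z-FR-AMC; AMC fluorescence increase over 60 s gives rate.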
Cruzain inh Det: cruzain (T. cruzi) inhibition with detergent. P25779. purified cruzain, Z-FR-AMC fluorescence, 0.01% Triton. Potency, µM, inactives show max response, negative = inhibition, usual class: inhibitors. 0.43% of 200,000 active. AID 1478;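 note: plate controls were neutral wells for no effect and buffer without enzyme for full effect; nearly all actives have a fitted effect of over 40% in size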
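Cysteine protease activity tested under reducing, mildly acidic conditions (100 mM sodium acetate pH 5.5, 5 mM DTT) plus 0.01% Triton X-100. Cruzain 1.5 nM; substrate Z-FR-AMC 2 uM; 15 min compound preincubation at room temperature.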
NS1 inh: blocks influenza NS1 protein function; Potency, µM (highest dose often 46.1 µM), without a hit: at the top dose activity, positive = more growth; 0.4% of 270,000 active; AID 2326; calls by dose curve; note: actives are rising curves; nearly all actives have a fitted effect of over 50% in size
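A cell-based growth assay was used: compounds that relieve NS1-induced slow growth of budding yeast raise OD600. Assay medium was yeast nitrogen base with ammonium sulphate and -URA supplement, pH 6.0, with 2% galactose.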
* hit, by the source's call; ? = inconclusive; · = not tested or not shown; [ ] = another dose, or the depositor's remark. Many of the other results were omitted from the sample, so hits are more common in it than they were. Unless noted, calls come from the whole dose curve; as a rule, active = well fitted curve in the direction sought with a large enough effect; inconclusive = small, poorly fitted or top-dose-only effect, or another doubt; inactive = no such curve, though single readings can be large; an effect the other way counts as inactive or inconclusive. Potency is the fitted concentration of half-maximal effect.

SMILES	Cruzain inh noDet	Cruzain inh Det	NS1 inh
CC(C)(C)n1ncc2c(=O)n(CC(=O)NCCc3ccccc3)cnc21	1%	0%	-1%
O=C(Nc1cccc(F)c1)c1cnc2sc(N3CCCC3)nn2c1=O	16%	-1%	·
COc1ccc(-c2cc(C(=O)Nc3ccccc3O)c3ccccc3n2)cc1OC	·	·	16%
CCN(CC)C(=O)c1ccc2c(c1)N(Cc1ccccc1F)C(=O)c1ccccc1S2=O (stereo not given)	?	1%	·
O=C(Nc1ccccc1C(=O)NC1CCCCC1)c1ccco1	1%	1%	9%
O=C(CCN1C(=O)C2CC=C(Cl)CC2C1=O)NCc1ccccc1 (stereo not given)	2%	0%	2%[9.22 µM]
CN1CCN(Cc2cc(C(C)(C)C)c(O)c(C(C)(C)C)c2)CC1	-3%	4%	4%
COc1ccc(C)cc1NC(=O)c1ccc(N(C)S(C)(=O)=O)cc1	-5%	-9%	-3%
O=C(Cn1cnc2c(cnn2-c2ccc(Cl)cc2)c1=O)NC1CCCCC1	10µM*	2%	1%
Cc1c(C(=O)N2CCCC2)c(S(=O)(=O)NCCc2ccccc2)c(C)n1C	·	·	-12%
CN1CCN(C2=C(Cl)C(=O)N(c3ccc(Cl)c(Cl)c3)C2=O)CC1	2.5µM*	2.8µM*	-84%
C=C(Cl)CSC(=S)N(CC)CC	-4%	-2%	·
C=CCn1c(=O)c2ccc(C(=O)NCc3ccccc3)cc2n(Cc2ccc(Cl)cc2)c1=O	-28%	-4%	27%
COc1ccc(N2C(=O)CS(=O)(=O)C23C(=O)N(Cc2ccccc2F)c2ccccc23)cc1Cl (stereo not given)	2µM*	-2%	·
O=C(CC12CC3CC(CC(C3)C1)C2)N/N=C/c1ccncc1	-9%	-2%	-19%
Cc1ccc(NC(=O)COC(=O)c2ccc3c(c2)C(=O)N(CCc2ccccc2)C3=O)c(C)c1	25µM*	-2%	8%
CCOc1cccc(C(=O)Nc2cc(-c3nn4c(C)nnc4s3)ccc2C)c1	10%	0%	-33%
CCC(CC)C(=O)NCc1ccc2c(c1)cc(C)n2C	-5%	5%	?
CCc1ccc(NC(=O)CSc2nc3c([nH]c4ccccc43)c(=O)n2-c2ccc(C)cc2)cc1	?	-2%	·
Cc1ccc(/C=N/NC(=O)c2cc3c(ccc4ccccc43)o2)o1	·	·	-26%
N#Cc1ccccc1CN1C(=O)c2ccccc2Sc2ccc(C(=O)OCc3ccco3)cc21	25µM*	-7%	·
N#CC(Cl)(Cl)Cl	3%	0%	·
O=Cc1ccc2c(c1)CCN2Cc1ccccc1	·	·	-39%
Cc1cccc(C)c1NC(=O)CSc1nc2ccccc2c2nc(CCc3c(C)n[nH]c3C)nn12	28%	0%	·
C[C@@]1([C@@H](NC(=O)c2cccs2)c2ccc(-c3ccccc3)cc2)C[C@H]1C1CCCCC1	7.9µM*	-2%	1%
SMILES	Cruzain inh noDet	Cruzain inh Det	NS1 inh
CC(C)(CNC(=O)c1cc2ccccc2o1)N1CCOCC1	11%	1%	-3%
CN1CCN(C2=Cc3cc(Cl)ccc3Sc3cc(F)ccc32)CC1	2%	-18%	-34%
CCOC(=O)C1=C(CSc2nc3c(cc2C#N)CN(C)CC3)OC(N)=C(C#N)C1c1ccccc1 (stereo not given)	-6%	-1%	9%
CC1N=C2c3ccccc3N=C(SCC(=O)NCCc3ccccc3)N2C1=O (stereo not given)	-14%	-5%	·
COc1ccccc1CCC(=O)N1CCN(C(=O)c2ccccc2)CC1	·	·	6%
CC1=C(C(=O)OCc2ccc3c(c2)OCO3)C(c2ccccc2OCc2ccccc2)NC(=O)N1 (stereo not given)	16µM*	-1%	28%
COc1ccc(/C=N/Nc2ccccc2)cc1Cn1nc(C)c([N+](=O)[O-])c1C	13µM*	3%	6%
Cc1cc(C(=O)COC(=O)Cc2n[nH]c(=O)c3ccccc23)c(C)n1-c1ccc2c(c1)OCCO2	16µM*	-4%	-30%
CCOC(=O)c1sc(NC(=O)/C=C/c2ccccc2)nc1C	25µM*	-1%	3%
O=C(CC12CC3CC(C1)CC(CC(=O)NC1=NCCS1)(C3)C2)NC1=NCCS1	25µM*	-7%	-6%
Cc1sc2nc(SCc3nc(-c4ccccc4)no3)n(-c3ccccc3)c(=O)c2c1C	25µM*	-3%	8%
COc1ccc(/C=N/Nc2ccc([N+](=O)[O-])cc2)cc1Cn1cc([N+](=O)[O-])cn1	20µM*	-2%	2%
